Screening results deposited in PubChem BioAssay by several laboratories.
Hits are enriched below; roughly 3.3% of the tested compounds scored in any of these assays.
Efflux pump mplx – blocks antifungal efflux pumps in multiplex yeast assay | hit rate 0.44% among 330,000 | inhibition, % at 10 µM | S. cerevisiae Candida pump triplex, Nile Red efflux | AID 485275;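 active = plate passing quality check with inhibition over a set limit, or well fluorescence over plate mean plus 4 SD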;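 also: Nile Red retained in pooled yeast measured as flow cytometry median fluorescence; 0% = buffer negative control and 100% = Enniatin B positive control; higher means more Nile Red kept so more efflux inhibition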
Cl transport mod – KCC2 (human) Cl- transport modulation. Q9H2X9. KCC2 cells, thallium flux FluoZin-2 fluorescence. B-score of Tl+ flux slope (higher = more flux/activation; lower = inhibition) at 10 µM. hit rate 2.2% among 190,000;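 active = thallium flux slope and its plate-corrected score both differing from the plate sample mean at a set confidence after two filtering rounds, in either direction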;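 also: slope of fluorescence scaled to starting intensity during 10 to 20 s after thallium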
Target sequence (Q9H2X9 whole entry, looked up): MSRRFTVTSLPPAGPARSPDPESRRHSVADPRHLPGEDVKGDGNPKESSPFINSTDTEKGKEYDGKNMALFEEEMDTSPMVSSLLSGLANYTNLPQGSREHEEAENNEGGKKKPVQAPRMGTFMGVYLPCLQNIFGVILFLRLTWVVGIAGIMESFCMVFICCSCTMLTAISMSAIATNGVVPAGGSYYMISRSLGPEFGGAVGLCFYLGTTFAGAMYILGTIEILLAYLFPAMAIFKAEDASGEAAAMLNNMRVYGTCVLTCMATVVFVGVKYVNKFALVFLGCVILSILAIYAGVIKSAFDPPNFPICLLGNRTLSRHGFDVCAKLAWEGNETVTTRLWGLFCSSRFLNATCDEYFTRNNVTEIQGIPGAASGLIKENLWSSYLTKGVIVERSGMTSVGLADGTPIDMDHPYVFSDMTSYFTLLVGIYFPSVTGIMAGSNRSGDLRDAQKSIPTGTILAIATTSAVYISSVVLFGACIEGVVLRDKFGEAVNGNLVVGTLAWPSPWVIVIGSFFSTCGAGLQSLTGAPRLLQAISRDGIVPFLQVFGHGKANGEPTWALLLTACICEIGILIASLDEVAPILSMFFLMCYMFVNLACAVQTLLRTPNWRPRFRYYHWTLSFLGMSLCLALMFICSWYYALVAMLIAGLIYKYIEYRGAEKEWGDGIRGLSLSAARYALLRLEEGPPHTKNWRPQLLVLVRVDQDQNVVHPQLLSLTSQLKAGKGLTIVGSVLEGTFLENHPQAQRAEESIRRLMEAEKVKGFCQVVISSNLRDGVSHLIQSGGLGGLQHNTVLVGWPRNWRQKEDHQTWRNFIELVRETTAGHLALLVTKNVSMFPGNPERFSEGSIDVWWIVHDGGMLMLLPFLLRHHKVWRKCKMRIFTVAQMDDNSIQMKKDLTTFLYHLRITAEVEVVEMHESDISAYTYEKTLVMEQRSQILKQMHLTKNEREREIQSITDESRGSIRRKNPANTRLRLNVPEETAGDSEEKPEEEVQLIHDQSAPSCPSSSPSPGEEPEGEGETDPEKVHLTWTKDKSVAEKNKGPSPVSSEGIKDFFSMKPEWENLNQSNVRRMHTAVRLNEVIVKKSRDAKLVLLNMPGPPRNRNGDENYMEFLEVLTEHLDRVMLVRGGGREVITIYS
PHOSPHO1 block – blocks human PHOSPHO1 phosphatase activity. Q8TCT1. recombinant PHOSPHO1, absorbance phosphatase assay. inhibition, % at 13.3 µM. hit rate 1.1% among 290,000; in the data active = inhibition above about 60%
H9c2 protect – protects H9c2 cardiomyocytes from peroxide injury | AID 588492 | hit rate 0.63% among 360,000 | H2O2 injury protection, ATPLite, 2 h | protection from H2O2 cell death, % at 20 µM;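 active = compounds giving at least 50% protection of heart cells from peroxide-induced death in the single-dose screen, raw or plate-pattern-corrected value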;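 also: 0% = DMSO wells with peroxide and 100% = DMSO wells without peroxide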
Calb FLC – C. albicans growth modulation with fluconazole; hit rate 0.57% among 300,000; growth inhibition, % (test concentration not listed); C. albicans CaCi-2 (fluconazole-resistant clinical isolate) + fluconazole, Alamar Blue growth, 48 h;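 active = growth inhibition above about 58% in most replicates, limit read from the data, passing the limit was not always enough; inconclusive = exactly half the replicates above a set limit; inactive = most replicates below a set limit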;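 also: all wells also contain fluconazole at 8 µg/ml as a sub-toxic cotreatment; 0% = median of DMSO wells and 100% = median of geldanamycin control wells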
Cmpd fluor yeast – flagged as fluorescent in efflux inhibitor counter-screen | hit rate 4% among 1,700 | AID 588517 | fluorescence ratio to DMSO, % at 10 µM | S. cerevisiae AD/pABC3, compound fluorescence, flow cytometry | shares compounds with Efflux pump mplx;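 active = fluorescence ratio to DMSO above its plate's cutoff, the plate mean ratio plus 5 SD, cut at about 210% in these data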;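 also: unstained yeast with no Nile Red so the signal is compound autofluorescence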
Mdr1 pump inh – Candida Mdr1 efflux pump inhibition; shares compounds with Efflux pump mplx; S. cerevisiae AD/CaMDR1, Nile Red efflux, flow cytometry; inhibition, % at 10 µM; hit rate 1% among 1,700; AID 588518; in the data active = inhibition above about 26%;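 also: 0% = DMSO vehicle and 100% = reference inhibitor; higher means more Nile Red retained so more efflux inhibition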
CaCdr2 efflux inh – blocks the Candida albicans Cdr2 efflux pump in yeast | shares compounds with Efflux pump mplx | S. cerevisiae AD/CaCDR2, Nile Red retention, flow cytometry | Nile Red retention ratio vs DMSO, % at 10 µM | hit rate 4% among 1,700; in the data active = Nile Red retention ratio vs DMSO above about 190%;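 also: higher ratio means more blocking of Cdr2 efflux of the dye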
CaCdr1 efflux inh – Candida Cdr1 efflux pump inhibition. shares compounds with Efflux pump mplx. S. cerevisiae AD/CaCDR1, Nile Red efflux, flow cytometry. inhibition, % at 10 µM. hit rate 1% among 1,700. AID 588522;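 active = inhibition above the screen-wide mean plus twice its standard deviation, cut at about 32% in these data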
* marks the source's active call; other numbers are inactive results; u = inconclusive; x = not tested or not shown.

SMILES | Efflux pump mplx | Cl transport mod | PHOSPHO1 block | H9c2 protect | Calb FLC | Cmpd fluor yeast | Mdr1 pump inh | CaCdr2 efflux inh | CaCdr1 efflux inh
CSc1nnc(-c2ccccc2N=Cc2c(C)[nH]n(-c3ccc4ccccc4c3)c2=O)c(=O)[nH]1 | 0.0 | 0.972 | -38.0 | -25.2 | 14.2 | x | x | x | x
Cc1ccc(NC(=O)CCc2ccccc2)cc1S(=O)(=O)N1CCOCC1 | 0.0 | x | x | 5.6 | x | x | x | x | x
Cc1cc(C(=O)CSc2nc3ccccc3[nH]2)c(C)n1CC1CCCO1 (centres undefined) | -0.2 | -0.445 | 34.3 | -20.1 | 25.2 | x | x | x | x
Cc1cc2nc3ccc(N(C)C)cc3nc2cc1N | 1.6* | x | x | -12.8 | 2.2 | 132.0 | 0.0 | 112.2 | 0.0
COc1ccc(CNC(=O)C(=O)NCC2OCCN2S(=O)(=O)c2ccccc2)cc1 (centres undefined) | -1.0 | x | 4.5 | -3.1 | -20.0 | 102.2 | 0.6 | 100.1 | 0.2
CNc1nc2[nH]c(=O)c3c(c2s1)OC(N)=C(C#N)C3c1ccccc1 (centres undefined) | 9.7* | 0.976 | -9.3 | 3.1 | -8.7 | 116.8 | 0.1 | 96.3 | 0.0
COc1ccc(-c2nnc(SCC(=O)N3CCN(c4ccccc4)CC3)o2)cc1OC | 0.0 | 0.194 | 11.1 | 6.7 | 16.3 | x | x | x | x
O=C(O)c1nccnc1C(=O)N1CCN(c2ccccc2)CC1 | 1.9* | 0.604 | 7.1 | 7.0 | -0.9 | 106.7 | -0.2 | 99.3 | 2.0
COC(=O)C1=C(C)Nc2c(c(=O)n(C)c(=O)n2C)C1c1ccc(Cl)cc1 (centres undefined) | 22.2* | -1.77 | 6.2 | 12.6 | 10.6 | 101.4 | -0.1 | 95.6 | -0.1
O=CN1N=C(c2ccccc2)CC1c1ccccc1[N+](=O)[O-] (centres undefined) | 0.2 | 0.316 | 2.5 | 1.8 | -2.9 | x | x | x | x
CCOC(=O)C(NC(=O)c1cccc(Cl)c1)(Nc1nnc(C)s1)C(F)(F)F (centres undefined) | 9.7* | 0.00578 | 16.7 | 13.5 | -7.8 | 105.7 | 0.5 | 108.1 | 0.3
Cc1cc(C)c(S(=O)(=O)Nc2ccc(O)c(Sc3ncn[nH]3)c2)cc1C | -0.1 | x | 1.8 | -29.7 | 9.8 | 91.9 | -0.2 | 91.1 | 0.0
CCN(CC)CCn1c2c(c(SCC(=O)Nc3nc4ccccc4s3)nc1=O)CCC2 | 0.0 | x | x | 0.1 | -4.1 | x | x | x | x
CCN(CC(=O)Nc1c(F)cccc1F)C(=O)CC1CCCCC1 | 0.1 | x | x | 3.1 | x | x | x | x | x
Cn1c(=O)cc(SCC(=O)Nc2ccccn2)c2ccccc21 | -0.1 | -1.33 | 18.3 | x | -0.5 | x | x | x | x
Cn1c(SCC(=O)Nc2nccs2)nnc1-c1ccccn1 | -0.1 | x | 21.2 | -1.3 | 2.4 | x | x | x | x
CCn1cc(/C=C/c2cc[n+](C)cc2)c2ccccc21 | 5.0* | x | -68.8 | -14.0 | 94.2* | 725.7* | 3.0 | 112.0 | 3.5
Cn1cc(C(c2ccccn2)c2cn(C)c3ccccc23)c2ccccc21 | 57.3* | -0.827 | 10.1 | -18.7 | 94.3* | 88.0 | 86.4* | 102.9 | 31.7*
Cn1c(/C(C#N)=C/c2ccc(O)cc2)nc2ccccc21 | 0.1 | -1.88 | 3.8 | -2.3 | 0.7 | x | x | x | x
O=C(CSc1nc2ccccc2[nH]1)N=Nc1c(O)[nH]c2ccccc12 | 0.1 | 0.155 | -53.3 | 14.5 | -5.4 | x | x | x | x
COc1cc2c(cc1OC)C(c1cc(OC)c(OC)c(OC)c1)NCC2 (centres undefined) | 0.6* | -0.569 | -5.8 | 2.4 | -21.2 | 101.8 | -0.4 | 93.0 | -0.3
CCCN(CCC)C(=O)Cn1c(=O)n(CCCCCC(=O)Nc2ccccc2)c(=O)c2sccc21 | 18.9* | 2.77 | 18.8 | -0.4 | 2.2 | 104.0 | -0.1 | 96.5 | 0.0
O=C(Nc1ccc(S(=O)(=O)N2CCOCC2)cc1)C1CC(=O)N(c2ccc(F)cc2)C1 (centres undefined) | -0.1 | x | 36.2 | -1.1 | -2.0 | x | x | x | x
COc1ccc2[nH]cc(/C=C/c3cc[n+](C)cc3)c2c1 | 2.2 | x | 29.9 | -4.1 | 2.0 | 418.7* | 5.6 | 135.6 | 3.0
O=C1NC(=S)S/C1=C\c1ccc(SCc2ccco2)o1 | 4.7* | 119* | 80.1* | -8.1 | x | 125.4 | 0.3 | 156.6 | 0.3
SMILES | Efflux pump mplx | Cl transport mod | PHOSPHO1 block | H9c2 protect | Calb FLC | Cmpd fluor yeast | Mdr1 pump inh | CaCdr2 efflux inh | CaCdr1 efflux inh
NC(=O)CCN(Cc1ccccc1)S(=O)(=O)c1ccccc1 | -0.2 | -0.202 | 9.9 | 0.7 | -1.6 | x | x | x | x
O=C(COC(=O)c1cccs1)Nc1nc(-c2ccccc2)cs1 | 0.1 | 0.152 | -1.8 | 11.0 | x | x | x | x | x
CC(=O)c1c(C)[nH]c(-c2ccccc2)c1C | 8.0* | -0.307 | -5.0 | 5.1 | 0.1 | 97.6 | -0.2 | 105.1 | -0.1
CCOC(=O)c1c(NC(=O)Cn2nc(C(=O)O)c3ccccc3c2=O)sc2c1CCC(C)C2 (centres undefined) | 0.5* | -0.403 | 25.1 | 16.2 | 8.2 | 106.7 | 0.1 | 95.1 | 0.0
COc1ccc(NC(=O)CN2CCCC2c2cccs2)cc1S(=O)(=O)N1CCCCC1 (centres undefined) | 0.1 | x | x | 4.0 | x | x | x | x | x
CCOc1cc2[nH]c(=S)n(CCC(=O)NCc3ccc(OC)cc3)c(=O)c2cc1OCC | 0.4* | x | 30.6 | 2.4 | -2.3 | 101.7 | 0.4 | 127.0 | 0.1
CCCc1cc(=O)n2nc(N3CCC(C(=O)N4CCN(c5cccc(OC)c5)CC4)CC3)sc2n1 | -0.4 | x | 42.2 | 1.1 | 1.1 | x | x | x | x
O=C(Cn1ccc2ccccc2c1=O)NCC(=O)Nc1ccc(F)cc1F | -0.1 | x | 23.0 | -0.3 | -0.1 | x | x | x | x
O=C(COC(=O)c1ccco1)NC1CCCC1 | -0.1 | x | 40.0 | 1.0 | 2.2 | x | x | x | x
COc1ccc(CCNC(=O)NC23CC4CC(CC(C4)C2)C3)cc1 | 0.1 | -1.02 | 5.5 | -2.2 | -7.7 | x | x | x | x
COc1ccc(C(c2nnnn2C2CCCC2)N2CCN(C(=O)c3ccco3)CC2)cc1OC (centres undefined) | -0.1 | x | 50.8 | 5.5 | -2.5 | x | x | x | x
O=C(O)c1cccc(Nc2nc(-c3cccnc3)nc3ccccc23)c1 | 0.0 | -0.979 | 8.4 | -0.4 | 2.3 | x | x | x | x
CCOC(=O)c1sc(Nc2ccc(OCC)cc2)nc1C | 0.1 | 0.348 | 44.9 | -6.6 | 24.9 | x | x | x | x
Cc1c(NC2=C(Cl)C(=O)N(c3ccccc3Cl)C2=O)c(=O)n(-c2ccccc2)n1C | 0.0 | -0.339 | -8.2 | 1.3 | -7.9 | x | x | x | x
COc1ccc(-c2cc(C(=O)Nc3ccc(OC)c(OC)c3)no2)cc1 | 1.4* | x | -6.4 | -5.2 | -5.9 | 102.2 | -0.6 | 108.3 | 0.1
CCN1C(=O)[C@H]2[C@@H](c3ccc(C)cc3)N[C@]3(CCCN(CCC(C)C)C3=O)[C@H]2C1=O | x | x | x | -7.1 | x | x | x | x | x
Cc1onc(-c2ccccc2)c1C(=O)O/N=C(\N)c1ccc([N+](=O)[O-])o1 | -0.1 | x | 29.8 | 15.9 | 1.5 | x | x | x | x
